# High-throughput results as filed in PubChem BioAssay.
# HP1b chromo inh: blocks HP1-beta chromodomain binding to methylated histone tails. AID 540317. AlphaScreen HP1-beta / biotin-H3K9me3 peptide binding. actives 0.56% (n = 390,000). Potency, µM (series often up to 114 µM), usual class: inhibitors. P83916; note: nearly all actives have a fitted effect of over 70% in size
# Target sequence (P83916 whole entry, looked up): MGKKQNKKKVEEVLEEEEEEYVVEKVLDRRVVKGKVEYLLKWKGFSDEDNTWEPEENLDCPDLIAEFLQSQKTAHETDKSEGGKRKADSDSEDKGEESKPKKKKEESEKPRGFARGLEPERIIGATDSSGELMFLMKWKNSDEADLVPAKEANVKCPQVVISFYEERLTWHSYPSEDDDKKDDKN
#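 AlphaScreen: HP1-beta (50 nM) preformed 30 min with biotin-H3(1-18)K9me3 peptide (50 nM) in PBS pH 7.4, 0.01% Tween-20. Compound added for 30 min at RT, then streptavidin donor/nickel chelate acceptor beads (10 ug/mL) for 30 min.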
# BAZ2B block: blocks human BAZ2B; AlphaScreen BAZ2B-H3K14Ac peptide displacement; Potency, µM (top dose mostly 114 µM), actives largely listed as inhibitors; actives 4.4% (n = 360,000); AID 504333; note: nearly all actives have a fitted effect of over 60% in size
#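 AlphaScreen displacement of biotin-H3(5-23)K14Ac peptide (50 nM final) from BAZ2B (50 nM final) in PBS pH 7.4, 0.01% Tween-20; complex preformed 30 min RT, then compounds (top 110 uM) 30 min RT, beads 20 min dark.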
# PLK1 PBD inh: PLK1 (human) polo-box domain binding inhibition; Plk1 PBD binding of FITC phosphopeptide, fluorescence polarization; Potency, µM, most hits filed as inhibitors; actives 2.8% (n = 360,000); AID 720504; note: series mostly up to about 57 µM; nearly all actives have a fitted effect of over 65% in size
# JMJD2A Tudor: blocks the human JMJD2A Tudor domain. actives 4.4% (n = 390,000). O75164. AID 504339. Potency, µM (doses to about 114 µM), actives largely listed as inhibitors. AlphaScreen JMJD2A-Tudor / H3K4me3 peptide binding; note: nearly all actives have a fitted effect of over 50% in size
# G9a block: blocks human histone lysine methyltransferase G9a. Q96KQ7. G9a H3K9 monomethylation, AlphaScreen, 2 h. Potency, µM (doses to about 102 µM), actives largely listed as inhibitors. actives 8.8% (n = 350,000); note: nearly all actives have a fitted effect of over 75% in size
# Target sequence (Q96KQ7 913-1193 limits assumed): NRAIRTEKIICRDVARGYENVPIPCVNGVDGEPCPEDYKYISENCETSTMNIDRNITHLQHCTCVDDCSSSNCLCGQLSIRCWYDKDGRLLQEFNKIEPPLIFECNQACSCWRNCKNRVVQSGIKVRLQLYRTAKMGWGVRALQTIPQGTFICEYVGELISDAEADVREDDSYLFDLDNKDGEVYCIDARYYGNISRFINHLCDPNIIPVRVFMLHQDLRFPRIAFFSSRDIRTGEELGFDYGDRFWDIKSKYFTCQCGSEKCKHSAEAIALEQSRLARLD
#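 Enzyme 20 nM + cpd, 15 min RT; add b-H3K9 pep 500 nM / SAM 20 uM; 2 h RT; anti-H3K9me1 Ab 0.5 ug/mL + SA donor / anti-rabbit acceptor beads 20 ug/mL each, 10 min; AlphaScreen read.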
# Sfp inh: Sfp phosphopantetheinyl transferase inhibition; Q9F4F7; Biochemical Sfp PPTase activity, qHTS; Potency, µM, actives largely listed as inhibitors; actives 3.5% (n = 310,000); AID 1490;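 note: the enzyme is Sfp with the accession as filed and its product quenches rhodamine fluorescence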
#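 Step 1, compound plus 15 nM Sfp-PPTase, 15 min, room temperature. Step 2, add rhodamine-CoA (5 uM) and BHQ-2-YbbR (12.5 uM). Step 3, read 525/598 nm fluorescence at 0 and 30 min.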
# A number is an active result; i = inactive; ? = inconclusive; nt = no result shown; [ ] = dose if it differs, or a comment. This is a sample that favours compounds with a hit; in the whole collection about 12% have one here. Calls come from the whole dose curve; as a rule, active = well fitted curve in the direction sought with a large enough effect; inconclusive = small, poorly fitted or top-dose-only effect, or another doubt; inactive = no such curve, though single readings can be large; an effect the other way counts as inactive or inconclusive.
SMILES,HP1b chromo inh,BAZ2B block,PLK1 PBD inh,JMJD2A Tudor,G9a block,Sfp inh
O=[N+]([O-])c1ccccc1/C=C/C=N/n1c(-c2ccc(Cl)cc2)n[nH]c1=S,i,?,?,?,6.31µM,i
CN1CCc2cc(Cl)c(O)cc2[C@@H](c2ccccc2)C1,i,i,i,i,i,i
Cc1ccccc1CNC(=O)c1ccccc1SCC(=O)NCc1ccco1,i,i,i,i,12.6µM,nt
CCOC(=O)c1cc(-c2ccc(C)cc2)n(CCC(=O)N2CCN(c3ccccn3)CC2)c1C,?,45µM,i,35µM,28µM,i
COc1ccc(/C=c2\sc3nc(-c4ccccc4)c(-c4ccccc4)n3c2=O)cc1OC,i,?,i,i[11.4 µM],35.5µM,17.8µM
COc1cccc(OCc2cc(C3Nc4ccccc4C(=O)N3Cc3ccco3)ccc2OC)c1 (stereo unspecified),i,i,i,i,?,14µM
COCCNC(=O)CN(C(=O)CCC(=O)Nc1cc(C)on1)c1cccc(C)c1C,i,i,?,79µM,?,i
CCOc1ccc(N2C(=O)CC(NCCc3ccc(S(N)(=O)=O)cc3)C2=O)cc1 (stereo unspecified),i,i,i,i,25.1µM,i
CCN1C(=O)/C(=C\c2ccncc2)SC1=S,i,?,i,?,i[12.7 µM],i
O=C1C2C(C(=O)N1CCc1ccccc1)C1C=CC2C12CC2 (stereo unspecified),i,i,i,i,i,i
COc1ccc(NC(=O)CCS(=O)(=O)c2ccc3c(c2)NC(=O)C(C)S3)cc1OC (stereo unspecified),i,i,6.7µM,18µM,i,i
COc1cccc(CNC(=O)CCC2CCCN(C(=O)c3csc(C(C)C)n3)C2)c1 (stereo unspecified),i,i,i,i,i,i
CCOC(=O)C1=C(CN2CCN(c3cc(C)ccc3C)CC2)NC(=O)NC1c1ccc(Cl)cc1 (stereo unspecified),i,nt,nt,?,?,nt
CCOC(=O)c1c(C)nn(-c2ccc(NC(=O)/C=C/C(=O)O)cc2)c1C,i,i,i,i,?,i
Cn1cc(CN2CCc3c([nH]c4ccccc34)C2C2CCCCC2)cn1 (stereo unspecified),i,45µM,i,i,45µM,?
COc1ccc(NC(=O)CSc2nncn2N)c(OC)c1,i,i,i,i,i,i
c1ccc(Nc2nc(-c3ccccc3)c(-c3ccccc3)s2)cc1,i,nt,nt,i,nt,nt
Cc1cc2cc(CCNC(=O)c3ccc(Br)o3)c(=O)[nH]c2cc1C,i,i,i,i,18µM,28µM
CC(C)(C)c1nc2ccccc2[nH]1,i,i,27µM,79µM,?,i
Oc1ccc(N=Nc2ccc3c(c2)OCCO3)c2ncccc12,i,?,i,?,11µM,i
COc1cccc(CS(=O)(=O)c2nnnn2CC(C)C)c1,nt,nt,nt,nt,nt,i
Cc1[nH]c2ccccc2c1NC(=O)CN1CCN(C(=O)c2ccco2)CC1,i,i,i,i,i,45µM
CCOC(=O)c1ccc(NS(=O)C23CC4CC(CC(C4)C2)C3)cc1 (stereo unspecified),i,i,i,i,5µM,i
Cc1cc(Cl)ccc1NC(=O)c1cccc(NC(=O)N2CCSc3ncccc32)c1,i,i,nt,i,?,nt
Nc1ccc(-c2nc3ccc(-c4nc5ccc(N)cc5[nH]4)cc3[nH]2)cc1,nt,nt,nt,nt,22µM,?
SMILES,HP1b chromo inh,BAZ2B block,PLK1 PBD inh,JMJD2A Tudor,G9a block,Sfp inh
O=C(N/N=C/c1cc(Cl)cc([N+](=O)[O-])c1O)c1ccccc1NS(=O)(=O)c1cccs1,?,i,?,56.2µM,nt,i
COC(=O)c1ccc(/C=C/C(=O)c2ccc(OC)c(OC)c2)cc1,i,i,i,i,i[0.501 µM],i
COc1ccccc1NC(=O)CC12CC3CC(CC(Br)(C3)C1)C2,i,i,i,i,i,i
Cc1ccc(/C=N/N=C2/NC(=O)C(CC(=O)N3CCOCC3)S2)cc1 (stereo unspecified),i,?,?,i,28µM,40µM
CCOC(=O)C1(CC2CCCCO2)CCN(Cc2cc3ccccc3[nH]2)CC1 (stereo unspecified),i,?,i,i,?,i
CN(C)CCNc1oc(COc2ccc(-c3ccccc3)cc2)nc1C#N,i,?,i,?,44.7µM,i
